# Results published in the supplement of paper PMC3334620.
# In all, about 33,000 sequences were measured (“E-score (-0.5 to 0.5)”: median about -0.012, highest 2% from about 0.27 on). The entries come from a sample that favours the highest values as a whole.
# Target: T1, Vhr1 (UniProt P40522)
# T1 sequence: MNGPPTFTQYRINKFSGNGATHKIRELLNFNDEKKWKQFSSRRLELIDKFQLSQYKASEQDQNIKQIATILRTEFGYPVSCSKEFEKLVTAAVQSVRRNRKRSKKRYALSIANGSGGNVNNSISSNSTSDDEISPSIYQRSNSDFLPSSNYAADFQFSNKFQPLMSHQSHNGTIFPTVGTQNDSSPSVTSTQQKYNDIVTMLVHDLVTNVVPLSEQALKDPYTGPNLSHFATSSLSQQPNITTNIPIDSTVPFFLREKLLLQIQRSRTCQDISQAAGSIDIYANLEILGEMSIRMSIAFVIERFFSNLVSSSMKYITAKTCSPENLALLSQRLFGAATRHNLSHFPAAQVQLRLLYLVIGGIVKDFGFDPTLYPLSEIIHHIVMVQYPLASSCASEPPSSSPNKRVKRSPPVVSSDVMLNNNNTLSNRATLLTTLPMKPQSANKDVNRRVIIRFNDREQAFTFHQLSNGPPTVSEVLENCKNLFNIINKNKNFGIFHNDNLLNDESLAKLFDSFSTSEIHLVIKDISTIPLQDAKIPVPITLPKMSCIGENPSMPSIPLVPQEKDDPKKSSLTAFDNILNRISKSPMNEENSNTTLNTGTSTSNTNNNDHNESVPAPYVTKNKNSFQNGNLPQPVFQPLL
# Experiment: PBM E-score (8-mer binding enrichment) (E-score (-0.5 to 0.5)); higher = stronger / more preferred TF binding
# Conditions: protein concentration: 200 nM; construct: GST-full length
# How it was run: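 E-scores (a modified Wilcoxon-Mann-Whitney statistic) were assigned by the Universal PBM Analysis Suite to every ungapped eight-base word pooled with its reverse complement. The input came from universal all-10-mer Agilent arrays made double-stranded by primer extension and probed with GST-tagged yeast transcription factors at about 100-200 nM. Fluorescent anti-GST detected bound protein, and masliner normalised the scans.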
row,Sequence,PBM E-score
1,TCCCGCCA,0.0546
2,CATCCATC,0.0866
3,GCCGGCCA,-0.136
4,ATACATAC,0.293
5,CCCCCTAC,-0.185
6,CATACTCA,0.285
7,CACTACTC,0.205
8,ACGATGCT,0.0556
9,AATCAGGT,0.268
10,GTGATTGA,0.329
11,CTAATGAA,0.0817
12,ACCTGCCC,0.0405
13,CACCCGCC,0.329
14,AACCATGC,0.234
15,AACCCACC,0.313
16,ACAGGAGG,-0.164
17,ATTGAGTG,0.202
18,CGCTTGTC,-0.0745
19,TCACCCAA,0.177
20,CACCCTCA,0.0412
21,CGGTTGAC,-0.0106
22,GATGACCA,0.13

row,Sequence,PBM E-score
1,ACATGCCA,0.0538
2,CCGACTAC,0.269
3,AATTGTTA,-0.0275
4,ACATAGTA,0.188
5,ATCACACC,0.288
6,GACTCACC,0.469
7,GCACAGCA,0.128
8,AAGTCAAG,-0.156
9,GCTTGCAA,0.0649
10,ACATAGTG,0.314
11,ACCGCCAC,0.0902
12,ACACATAA,0.119
13,TCCAGAAA,-0.0568
14,CCTTCCCC,0.0876
15,ACTTTGAG,0.0115
16,ACCATGTA,0.261
17,ACCCTATG,0.136
18,ATTCAGGG,0.108
19,GATGATCA,0.285
20,CAGAGAGG,-0.086
21,CTGACTCC,0.47
22,TAGGAAAA,-0.22

row,Sequence,PBM E-score
1,CTAGCCTA,-0.153
2,GGCCAGGA,-0.105
3,CTAGTATA,0.0509
4,ACTCAATC,0.293
5,AGCACTGG,-0.0591
6,AACACAGC,0.229
7,AAACACAT,0.252
8,CACGGCGG,0.102
9,CTGGTAAC,0.0684
10,CTTGATTA,0.0605
11,TCTGTTCA,0.151
12,ACAGGTTG,0.0217
13,ACGCACAT,0.0403
14,CCCAACCA,0.275
15,AGTCAGCG,0.347
16,GCGAATCA,0.345
17,TACGTCAA,-0.139
18,AGTCAAGG,0.196
19,GGCGCGAA,0.0599
20,AATGATGA,0.163
21,GGAATTCC,-0.279
22,GTATTGGA,-0.184

row,Sequence,PBM E-score
1,TATATATA,0.318
2,ACTCTCAC,0.115
3,CCCGCGGA,-0.0501
4,CATAGTCG,0.238
5,TCCCGGGA,-0.0779
6,CTATAGGC,-0.243
7,ACATGAGA,0.273
8,GCTGATTA,0.197
9,CATGCTCC,-0.08
10,AATCGATG,0.107
11,CGTGGGAG,0.0618
12,GCGTTAAA,-0.0751
13,CTCATCAC,0.0121
14,CGTGGGGA,0.0323
15,CACGAGTC,0.324
16,CGCTCCCC,-0.16
17,CCACACCA,0.141
18,ACTTGGCG,0.0405
19,ATATCATA,0.216
20,CCGAATCC,0.0952
